From PubChem BioAssay AID1159580 (chemical genetic matrix, 2015)
About 2,000 (36%) of roughly 5,500 compounds were called active. About 18% were inconclusive and are not listed. Cut-off read from the data, not from the text of the source: active = normalized growth mostly below about 0.91 (no sharp cut-off); inconclusive = no clear call, values can overlap the other calls; inactive = mostly above about 0.92. The list shows a part of the results.

Experiment: chemical genetic growth profiling, strain panel (AID 1159580);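 note: tested at 20 µM; growth read once vehicle control cultures reached saturation at 30 °C; 1 = growth at the plate median or of vehicle wells; lower values mean less growth of the strain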
Conditions: S. cerevisiae deletion strains, growth OD
[1] = locus YAL013W, strain DEP1, active compounds read low
[2] = locus YDR150W, strain NUM1, active compounds read low
[3] = locus YJR075W, strain HOC1, active compounds read low
[4] = locus YDL101C, strain DUN1, active compounds read low
[5] = locus YHR030C, strain SLT2, active compounds read low
[6] = locus YAR019C, strain CDC15, active compounds read low
[7] = locus YBL105C, strain PKC1, active compounds read low
[8] = locus YBR135W, strain CKS1, active compounds read low
[9] = locus YBR136W, strain MEC1, active compounds read low
[10] = locus YBR160W, strain CDC28, active compounds read low
[11] = locus YDL017W, strain CDC7, active compounds read low
[12] = locus YDL028C, strain MPS1, active compounds read low
[13] = locus YDL108W, strain KIN28, active compounds read low
[14] = locus YDL132W, strain cdc53, active compounds read low
[15] = locus YDL214C, strain PRR2, active compounds read low
[16] = locus YDR052C, strain DBF4, active compounds read low
[17] = locus YDR054C, strain cdc34, active compounds read low
[18] = locus YDR226W, strain ADK1, active compounds read low
[19] = locus YDR477W, strain SNF1, active compounds read low
[20] = locus YER123W, strain YCK3, active compounds read low
[21] = locus YER133W, strain GLC7, active compounds read low
[22] = locus YFL009W, strain cdc4, active compounds read low
[23] = locus YFL029C, strain CAK1, active compounds read low
[24] = locus YFR003C, strain YPI1, active compounds read low
[25] = locus YFR019W, strain FAB1, active compounds read low
[26] = locus YFR028C, strain CDC14, active compounds read low
[27] = locus YGR040W, strain KSS1, active compounds read low
[28] = locus YGR052W, strain FMP48, active compounds read low
[29] = locus YGR092W, strain DBF2, active compounds read low
[30] = locus YHR079C, strain IRE1, active compounds read low
[31] = locus YHR082C, strain KSP1, active compounds read low
[32] = locus YHR205W, strain SCH9, active compounds read low
[33] = locus YIL147C, strain SLN1, active compounds read low
[34] = locus YJL095W, strain BCK1, active compounds read low
[35] = locus YJL128C, strain PBS2, active compounds read low
[36] = locus YJL157C, strain FAR1, active compounds read low
[37] = locus YJR016C, strain ILV3, active compounds read low
[38] = locus YJR066W, strain TOR1 (second series), active compounds read low
[39] = locus YJR066W, strain TOR1, active compounds read low
[40] = locus YKL048C, strain ELM1, active compounds read low
[41] = locus YKL067W, strain YNK1, active compounds read low
[42] = locus YKL101W, strain HSL1, active compounds read low
[43] = locus YKL193C, strain SDS22, active compounds read low
[44] = locus YKL203C, strain TOR2, active compounds read low
[45] = locus YLR113W, strain HOG1, active compounds read low
[46] = locus YLR133W, strain CKI1, active compounds read low
[47] = locus YLR403W, strain SFP1, active compounds read low
[48] = locus YML070W, strain DAK1, active compounds read low
[49] = locus YMR001C, strain CDC5, active compounds read low
[50] = locus YMR205C, strain PFK2 (second series), active compounds read low
[51] = locus YMR277W, strain FCP1, active compounds read low
[52] = locus YNL006W, strain LST8, active compounds read low
[53] = locus YNL020C, strain ARK1, active compounds read low
[54] = locus YNL161W, strain CBK1, active compounds read low
[55] = locus YNL183C, strain NPR1, active compounds read low
[56] = locus YNL207W, strain RIO2, active compounds read low
[57] = locus YNL222W, strain SSU72, active compounds read low
[58] = locus YNL307C, strain MCK1 (second series), active compounds read low
[59] = locus YOL078W, strain AVO1, active compounds read low
[60] = locus YOL136C, strain PFK27, active compounds read low
[61] = locus YOR061W, strain CKA2, active compounds read low
[62] = locus YOR119C, strain RIO1, active compounds read low
[63] = locus YOR231W, strain MKK1, active compounds read low
[64] = locus YOR329C, strain SCD5, active compounds read low
[65] = locus YPL031C, strain PHO85, active compounds read low
[66] = locus YPL153C, strain RAD53, active compounds read low
[67] = locus YPL204W, strain HRR25, active compounds read low
[68] = locus YPL209C, strain IPL1, active compounds read low
[69] = locus YPL256C, strain CLN2, active compounds read low
[70] = locus YPR025C, strain CCL1, active compounds read low
[71] = locus YPR106W, strain ISR1, active compounds read low
[72] = locus YPR111W, strain DBF20, active compounds read low
[73] = strain NNK1, active compounds read low
[74] = strain TSCII, active compounds read low

Measured: normalized growth

CCNC(=O)[C@H]1O[C@@H](n2cnc3c(N)ncnc32)C(O)[C@H]1O (stereo partly specified)
inactive: [1] 1 | locus YAL040C, strain CLN3, active compounds read low 1.02 | locus YCL061C, strain MRC1 (second series), active compounds read low 1 | [2] 1 | locus YDR363W, strain ESC2, active compounds read low 1.03 | locus YER002W, strain NOP16, active compounds read low 1.01 | [3] 1 | locus YNL175C, strain NOP13, active compounds read low 1 | locus YNL197C, strain WHI3, active compounds read low 1.01 | locus YNL224C, strain SQS1, active compounds read low 0.992 | locus YOR083W, strain WHI5 (second series), active compounds read low 1.04

Cc1nc(-c2ccc(S(=O)(=O)N3CCN(c4ncnc5scc(-c6ccccc6)c45)CC3)s2)cs1
inactive: [1] 1.02 | locus YBR229C, strain ROT2, active compounds read low 1 | locus YCL061C, strain MRC1, active compounds read low 1.01 | [4] 1 | [2] 0.936 | locus YEL061C, strain CIN8, active compounds read low 0.995 | locus YGR078C, strain PAC10, active compounds read low 1.01 | [5] 1.04 | locus YHR087W, strain rtc3, active compounds read low 1.02 | locus YJL187C, strain SWE1, active compounds read low 1.02 | locus YJR043C, strain POL32, active compounds read low 1.01 | [3] 1.02 | locus YLR039C, strain RIC1, active compounds read low 1.03 | locus YLR058C, strain SHM2 (second series), active compounds read low 1.01 | locus YLR085C, strain ARP6, active compounds read low 1.05 | locus YLR262C, strain YPT6, active compounds read low 1.02 | locus YML094W, strain GIM5, active compounds read low 1.02 | locus YMR219W, strain ESC1, active compounds read low 1.01 | locus YMR263W, strain SAP30, active compounds read low 1.03 | locus YMR307W, strain GAS1, active compounds read low 0.952 | locus YNL153C, strain GIM3, active compounds read low 1 | locus YNL298W, strain CLA4 (second series), active compounds read low 1.03 | locus YNL322C, strain KRE1, active compounds read low 1.01 | locus YNR030W, strain Alg12, active compounds read low 1.01 | locus YOL006C, strain TOP1, active compounds read low 0.997 | locus YPL055C, strain LGE1, active compounds read low 0.897 | locus YPL241C, strain CIN2, active compounds read low 1.05 | locus YPR135W, strain CTF4, active compounds read low 0.993

Cc1ccc(NS(=O)(=O)c2ccc(-c3csc(C)n3)s2)c(C)c1
inactive: [6] 0.977 | [7] 0.984 | [8] 0.979 | [9] 0.981 | [10] 0.983 | [11] 0.984 | [12] 0.98 | [4] 0.993 | [13] 0.972 | [14] 0.989 | [15] 0.904 | [16] 0.986 | [17] 0.975 | [18] 0.986 | [19] 0.885 | [20] 0.888 | [21] 0.883 | [22] 0.976 | [23] 0.979 | [24] 0.98 | [25] 0.934 | [26] 0.981 | [27] 0.895 | [28] 0.928 | [29] 0.913 | [30] 0.883 | [31] 0.976 | [32] 0.977 | [33] 0.982 | [34] 0.859 | [35] 0.943 | [36] 0.931 | [37] 0.983 | [38] 0.826 | [39] 0.936 | [40] 0.957 | [41] 0.898 | [42] 0.894 | [43] 0.985 | [44] 0.92 | [46] 0.902 | [47] 0.912 | [48] 0.856 | [49] 0.977 | [50] 0.915 | [51] 0.98 | [52] 0.978 | [53] 0.898 | [54] 0.982 | [55] 0.893 | [56] 0.975 | [57] 0.986 | [58] 0.887 | [59] 0.983 | [60] 0.915 | [61] 0.84 | [62] 0.93 | [63] 0.806 | [64] 0.98 | [65] 0.892 | [66] 0.937 | [67] 0.881 | [68] 0.982 | [70] 0.981 | [71] 0.988 | [72] 0.962 | [73] 0.974 | [74] 0.975
active: [5] 0.647 | [45] 0.676 | [69] 0.715

Cc1nc(-c2ccc(S(=O)(=O)Nc3ccc(Br)cc3Cl)s2)cs1
inactive: [6] 0.936 | [7] 0.946 | [8] 0.953 | [9] 0.942 | [10] 0.959 | [11] 0.942 | [12] 0.957 | [4] 0.956 | [13] 0.961 | [14] 0.951 | [15] 0.888 | [16] 0.941 | [17] 0.928 | [18] 0.943 | [19] 0.858 | [20] 0.904 | [21] 0.867 | [22] 0.957 | [23] 0.953 | [24] 0.949 | [25] 0.923 | [26] 0.952 | [27] 0.868 | [28] 0.866 | [29] 0.877 | [30] 0.778 | [31] 0.943 | [32] 0.944 | [33] 0.957 | [34] 0.84 | [35] 0.89 | [36] 0.893 | [37] 0.94 | [38] 0.882 | [39] 0.93 | [40] 0.919 | [41] 0.883 | [42] 0.864 | [43] 0.942 | [44] 0.893 | [46] 0.888 | [47] 0.863 | [48] 0.856 | [49] 0.946 | [50] 0.907 | [51] 0.94 | [52] 0.937 | [53] 0.884 | [54] 0.946 | [55] 0.901 | [56] 0.925 | [57] 0.952 | [58] 0.891 | [59] 0.952 | [60] 0.852 | [61] 0.859 | [62] 0.938 | [63] 0.79 | [64] 0.946 | [65] 0.862 | [66] 0.893 | [67] 0.846 | [68] 0.942 | [70] 0.953 | [71] 0.943 | [72] 0.926 | [73] 0.926 | [74] 0.937
active: [5] 0.575 | [45] 0.635 | [69] 0.672
